Source: PubChem (several laboratories)
A selection: hits, their analogues and other compounds. The true share with any hit is near 1.9%.
eIF4H inh: human eIF4H binding inhibitors, primary screen, translation initiation inhibitor project, biochemical, uHTS, fluorescence polarization; Eukaryotic translation initiation factor 4H (Homo sapiens), Q15056; eIF4H fluorescence polarization binding assay; inhibition, % at 35 µM; hit rate 0.94% among 290,000; AID 2012, 2009;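 further: calls also rest on retests at 20 µM and on dose response follow-up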
PABP FP inh: PABP poly(A) RNA binding inhibitors, primary screen, biochemical, fluorescence polarization, uHTS; AID 2014, 2009; inhibition, % at 35 µM; hit rate 1% among 290,000; Polyadenylate-binding protein 1 (Homo sapiens), P11940;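 further: calls also rest on retests at 20 µM and on dose response follow-up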
Target sequence (P11940 whole entry, looked up): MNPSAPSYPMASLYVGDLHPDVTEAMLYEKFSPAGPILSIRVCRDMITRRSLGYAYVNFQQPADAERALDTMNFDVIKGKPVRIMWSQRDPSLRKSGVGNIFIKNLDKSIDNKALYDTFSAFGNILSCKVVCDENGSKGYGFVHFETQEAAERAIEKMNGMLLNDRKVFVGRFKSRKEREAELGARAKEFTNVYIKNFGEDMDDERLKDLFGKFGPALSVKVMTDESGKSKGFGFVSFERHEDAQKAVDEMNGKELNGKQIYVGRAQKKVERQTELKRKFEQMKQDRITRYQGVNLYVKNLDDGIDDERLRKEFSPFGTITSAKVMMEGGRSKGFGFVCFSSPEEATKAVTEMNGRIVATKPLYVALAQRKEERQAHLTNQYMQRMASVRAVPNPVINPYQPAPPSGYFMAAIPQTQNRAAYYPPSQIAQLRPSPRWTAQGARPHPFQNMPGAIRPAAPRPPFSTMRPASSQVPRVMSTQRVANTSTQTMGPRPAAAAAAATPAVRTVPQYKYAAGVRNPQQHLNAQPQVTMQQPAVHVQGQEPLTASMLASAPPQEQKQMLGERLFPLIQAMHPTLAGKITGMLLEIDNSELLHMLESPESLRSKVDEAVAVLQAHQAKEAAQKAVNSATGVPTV
PERK inh: block of dimerizer-induced PERK translation repression, primary screen, PERK inhibitor project, CHO PERK-DD cells, SEAP luminescence, HTS; Eukaryotic translation initiation factor 2-alpha kinase 3 (Homo sapiens), Q9NZJ5; CHO PERK-DD fusion, SEAP luminescence translation reporter; inhibition, % at 5.6 µM; hit rate 0.17% among 220,000;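 active means inhibition above the mean inhibition of all tested compounds plus 3 SD, set separately per screening campaign, cut at about 2.9% in these data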;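 further: PERK kinase domain activated by AP20187 dimerizer at 100 nM; 0% = DMSO with dimerizer and 100% = rapamycin at 8.4 µM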
GRK2 inh: compounds blocking aptamer binding on GRK2 – biochemical, human GRK2, bead flow cytometry, HTS, primary screen | inhibition of aptamer binding, % at 10 µM | hit rate 0.59% among 330,000 | Beta-adrenergic receptor kinase 1 (Homo sapiens), P25098 | FAM-aptamer displacement from GRK2;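 active means inhibition of aptamer binding above 40%, roughly 3 SD of noise, on plates passing a quality check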;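 further: median bead fluorescence of bound FAM aptamer so fluorescent compounds give negative values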
MLLE-PAM2 inh: inhibitors of PABP1 MLLE–PAM2 peptide binding, primary screen, biochemical, fluorescence polarization, FITC-PAM2, GST-MLLE | Polyadenylate-binding protein 1 (Homo sapiens), P11940 | inhibition, % at 20 µM | hit rate 0.36% among 360,000; in the data active means inhibition above about 35%, passing the limit was not always enough;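 further: plate controls were DMSO wells with GST-MLLE for no effect and wells lacking GST-MLLE protein for full effect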
Starred values were filed as active, the others as inactive; ? = inconclusive; / = not tested or not shown; + = active, no number; ! = not active in a repeat. Unless noted, how the calls were made is not given here.

SMILES | eIF4H inh | PABP FP inh | PERK inh | GRK2 inh | MLLE-PAM2 inh
Fc1ccc(CNc2nc3ccccc3n3cnnc23)cc1 | -3 | 1 | -1 | 0 | -11
Nc1nnc(-c2cc3c(ccc4ccccc43)oc2=O)s1 | 86* | -1 | 0 | / | /
O=C(CCNC(=O)C1CCN(S(=O)(=O)c2ccc(F)cc2)CC1)NC1CC1 | -16 | 9 | / | 2 | 0
Clc1ccc(C2Nc3cccc4cccc(c34)N2)cc1 | 86* | 55* | / | 0 | 18
CCOC(=O)Cc1n[nH]c(=O)c2ccccc12 | -1 | -4 | 1 | 8 | -2
O=C(c1ccccc1)c1ccc2cc(O)ccc2c1 | -3 | 17 | / | 67* | 6
COCCCNC(=O)c1cccn2c(=O)c3cc4ccccc4cc3nc12 | 20 | 67* | 0 | 0 | 36
CC(C)(C)NC(=O)Cn1nnc(-c2cccs2)n1 | 65* | + | 1 | 5 | 12
CC1C/C(=C/c2cccn2C)C(=O)/C(=C/c2cccn2C)C1 (stereo not drawn) | 58* | 93* | 0 | 1 | 160
N#C/C(=C\c1ccc(-c2cccc([N+](=O)[O-])c2)o1)c1nnc(N2CCOCC2)n1-c1ccccc1 | 3 | 6 | 0 | 0 | /
C#CCN(C[C@@H]1[C@@H](OC(=O)Nc2cccs2)[C@@H](OC(=O)Nc2cccs2)Cn2c(=O)n(CCCCCC)c(=O)n21)S(=O)(=O)c1ccc(C)cc1 | / | / | / | / | 9
NS(=O)(=O)c1ccc(NC(=O)C2(c3ccccc3)CCCC2)cc1 | ? | 94* | 1 | 0 | -15
CC(C)(C)c1ccc(/C([O-])=C(/C(=S)NCc2ccco2)[n+]2ccccc2)cc1 | 32* | 60* | 0 | 0 | /
N#Cc1c(-c2cccc(Cl)c2)[nH]c(=S)[nH]c1=O | 0 | 4 | 0 | 3 | 53*
Cc1nc(NC(=O)c2cccnc2Cl)sc1C | / | / | / | 3 | 12
Cc1ccc(C2(C(F)(F)F)NC(=O)N3CCN=C3S2)cc1 (stereo not drawn) | 4 | 5 | 2.9* | 2 | -3
CCN(CC)S(=O)(=O)c1cccc(C(=O)N/N=C2\CCCC(=O)C2)c1 | 55 | 25* | -1 | 0 | -5
Cn1c(N)c(C(=O)CSc2nnc(-c3c[nH]c4ccccc34)n2C2CC2)c(=O)[nH]c1=O | / | / | / | 0 | -49
CCc1nnc(NC(=O)CSc2ccc(-c3cccs3)nn2)s1 | ? | + | 1 | 0 | 32
Cc1nn(-c2ccccc2)c(C)c1/C=N/NC(=O)CSc1nc2ccccc2c(=O)n1-c1ccc(Br)cc1 | -6 | -3 | 0 | 0 | 4
O=C(Nc1ccc(F)cc1)C(NC1CCCCC1)c1ccccc1 (stereo not drawn) | 2.7* | 56* | 0 | 0 | -2
CC(C)c1ccccc1-n1c(SCc2cc(=O)oc3ccc4ccccc4c23)nnc1-c1cccnc1 | 58* | + | 0 | 3 | -41
CCNC(=O)C(=O)NCC1CCCN1S(=O)(=O)c1cccs1 (stereo not drawn) | / | / | / | 0 | -1
Cc1ccc2nc3c(c(N)c2c1)CCN3C | 7 | 6 | / | 0 | -48
CCCCC1=CC2=CC(=O)C(C)(OC(=O)CC)C(=O)C2=CN1c1ccccc1 (stereo not drawn) | 83 | 45* | / | 1 | 3
SMILES | eIF4H inh | PABP FP inh | PERK inh | GRK2 inh | MLLE-PAM2 inh
C#Cc1ccc(NC(=O)C2(C)CCN2C(=O)Cc2ccc(C(C)C)cc2)cc1 (stereo not drawn) | / | / | / | / | 3
Cc1nc(NC(=O)COC(=O)/C=C/c2ccco2)c(Cl)cc1Cl | / | / | / | 21 | 8
Cc1ccc(C)c(NC(=O)CN(C)C(=O)CSC(C)C(=O)Nc2cc(C)on2)c1 (stereo not drawn) | 5 | 6 | / | 0 | -1
CN(C)c1cc2c3ccccc3n(C)c2cc1N | / | / | / | / | 64*
Cc1ccn2c(NC3CCCC3)c(-c3cccs3)nc2c1 | 53* | + | -1 | 0 | 3
CCOC(=O)c1cc2c(=O)n3ccccc3nc2n(Cc2ccccc2)c1=N | -10 | -9 | -1 | 7 | -3
CCCCOc1ccc(N2C(=O)C(C)CNC2=S)cc1 (stereo not drawn) | / | / | / | / | 52*
COc1ccc(C(C#N)=Cc2cccc(OC)c2OC)cc1 | / | / | / | / | -17
CCN(CC(=O)Nc1ccc2c(c1)OCCO2)C(=O)COc1ccc(C)cc1 | 5 | 12 | / | 0 | 4
CC(=O)NCc1cn2c(C)csc2n1 | -7 | -6 | 1 | 5 | -1
CC(C)(C)OC(=O)N1CCC(c2cc(=O)n3[nH]cc(C(=O)Nc4ccc(F)c(Cl)c4)c3n2)CC1 | 19 | 6 | 1 | 1 | 0
O=C1NC(=S)S/C1=C\C=C\c1ccc([N+](=O)[O-])o1 | 95* | 91* | 0 | / | 3
O=C1NN(c2ccccc2)C(=O)/C1=C/c1ccc(-c2ccc(C(=O)O)cc2)o1 | 68* | 70* | / | 8 | -20
COc1cccc(N2CCN(CC(=O)NC(=O)NCc3ccco3)CC2)c1 | 88 | + | 1 | 0 | -16
CCC(C)n1c(=N)c(C#N)cc2c(=O)n3cc(C)ccc3nc21 (stereo not drawn) | 58* | 28* | 0 | 0 | -5
Oc1c(Cl)cc(Cl)c2cccnc12 | 19 | -6 | 0 | / | 10
CCN(CC)CCCN(C(=O)c1cccs1)c1nc(-c2ccc(OC)cc2)cs1 | -7 | 1 | -2 | 0 | 16
OCCC1CN(Cc2cccn2-c2cccnc2)CCN1C1CCCC1 (stereo not drawn) | 9 | 1 | 0 | 0 | 11
Cc1ccc(S(=O)(=O)/N=C(\CCl)N2CCOCC2)cc1 | 0 | 23 | 0 | 3 | 12
COCOCCn1cc(CN2CCS(=O)(=O)N(Cc3ccc(-c4ccc(OC)c(OC)c4)cc3)C(C)C2=O)nn1 (stereo not drawn) | / | / | / | / | -10
O=[N+]([O-])c1cc2ccccc2c(O)c1O | / | / | / | / | 41*
O=C(NC(=S)N1CCCc2ccccc21)c1ccc(Br)cc1 | 28 | -2 | 0 | 13 | 47*
CCN(CC)CCCNC(=O)CNC(=O)c1nn(-c2ccc(OC)cc2OC)c(=O)c2ccccc12 | / | / | / | / | 2
CC1(CC(=O)N/N=C/c2ccc(-c3ccc(C(=O)O)cc3)o2)OCCO1 | 8 | 1 | 0 | 0 | -2
O=C(O)C(=O)/C(=C\c1cccc2ccccc12)c1ccc2ccccc2n1 | 67* | 91* | 0 | 1 | -72
c1ccc(CCc2cccnc2)cc1 | / | / | / | / | -9
CCC(NC(=O)Nc1cc(C)on1)(C(F)(F)F)C(F)(F)F | -2 | -2 | 3.2* | 4 | 4
CCOc1ccc(C(=O)Nc2ccc3[nH]ncc3c2)cc1 | 4 | 6 | / | 2 | -2
CC(C)(C)OC(=O)C[C@H]1C/C=C\C[C@H](CC(=O)NCCO)C(=O)N[C@@H](Cc2ccccc2)COC1=O | / | / | / | 0 | -6
